In all, about 52,000 compounds went through this assay and about 1,700 (3.3%) were called active. Rule as the data show it: active = survival mostly below about 52% (no sharp cut-off); inactive = mostly above about 56%. Only a selection was taken, and actives are over-represented in it overall.
test system: Wild type; assay: S. aureus survival, RN4220 and DeltatarO strains – OD600, teichoic acid synthesis inhibitors, primary screen (AID 463173); details: S. aureus RN4220 wild type/DeltatarO growth, OD600, 18 h, stronger effect = lower value, screened at 18.75 µg/mL (by protocol)

| Compound | survival |
| --- | --- |
| CCc1ccc(-c2nc(CS(=O)CC(=O)NCc3ccc(F)cc3)c(C)o2)cc1 (stereo unspecified) | 73% (inactive) |
| CN(Cc1ccccc1)S(=O)(=O)c1nnc(NC(=O)c2ccccc2)s1 | 35% (inactive) |
| COc1cc(NC(=O)c2cc3c(=O)n(Cc4cccs4)ccc3nc2C)cc(OC)c1OC | -2% (active) |
| COc1cccc(CC(=O)NCc2ccc3c(c2)CCN3C(C)=O)c1 | 71% (inactive) |
| Cc1c(C(=O)Nc2ccc(-n3c(C)nc4ccccc4c3=O)cc2)cccc1[N+](=O)[O-] | 80% (inactive) |
| CC1(C)Oc2ccc(C(=O)N3CCCC3)cc2N(CC(=O)N2CCCCC2)C1=O | 101% (inactive) |
| CCc1c(CN2CCN(c3ccccc3F)CC2)csc1C | 52% (inactive) |
| COc1ccc(-c2nc3ccccc3o2)cc1NC(=O)C(C)(C)Oc1ccc(Br)cc1 | 0% (active) |
| Cn1c(=O)c(=O)n(C)c2cc(N3CCOCC3)c(NS(=O)(=O)c3ccc(F)c(Cl)c3)cc21 | 63% (inactive) |
| COc1cc(C(=O)N(CCc2ccccc2)C2CC3CCC(C2)N3C)cc(OC)c1OC (stereo unspecified) | 104% (inactive) |
| COCc1c(Br)c(C)nc2sc3c(=O)n(-c4cccc(Br)c4)nnc3c12 | 87% (inactive) |
| CC(C)c1ccc2oc(-c3cc(NC(=O)c4cccnc4)ccc3Cl)nc2c1 | 1% (active) |
| O=C(c1ccc2c(c1)N(Cc1cccc(Cl)c1)C(=O)c1ccccc1S2)N1CCOCC1 | 99% (inactive) |
| Cc1ccc(-c2noc(CN(C(=O)COc3cc(C)cc(C)c3C)C(C)C)n2)cc1 | 1% (active) |
| CCOc1ccc(-c2c(C)nn3c(C)c(C(=O)NCCN(C)C)cnc23)cc1OCC | 87% (inactive) |
| O=C(NCCS(=O)(=O)N1CCN(c2ccc(F)cc2)CC1)c1cccc(C(F)(F)F)c1 | 72% (inactive) |
| COc1ccccc1Cn1cc(C(=O)c2ccc(C)cc2)c(=O)c2cc(F)cc(F)c21 | 81% (inactive) |
| CC(=O)Nc1ccc(NC(=O)c2c(C)nn(-c3ccccc3)c2-n2cccc2)cc1 | 80% (inactive) |
| COc1ccc(CNc2nc3c(-c4cccc(F)c4)nnn3c3ccccc23)cc1 | 86% (inactive) |
| Cc1ccc(OC(=O)c2cc(-c3ccccc3)nc3ccc(C)cc23)cc1 | 61% (inactive) |
| Cc1cn(C)c(CC(=O)N2CCN(c3cccc(Cl)c3)CC2)c1C(=O)O | 78% (inactive) |
| Cc1ccc(Cn2c(C)c3cnn(CC(=O)N4CCN(c5cc(C)ccc5C)CC4)c(=O)c3c2C)cc1 | 65% (inactive) |
| CCN1CCN(c2cc3c(cc2F)c(=O)c(S(=O)(=O)c2cc(C)cc(C)c2)cn3CC)CC1 | -3% (active) |

| Compound | survival |
| --- | --- |
| COC(=O)c1ccccc1NC(=O)Cn1c(=O)n(-c2cccc(OC)c2)c(=O)c2c(C)c(C(=O)N(C)C)sc21 | 121% (inactive) |
| CCOC(=O)c1ccc2c(c1)[C@@H]1C=CC[C@@H]1[C@H](c1cccc(OC)c1OC)N2 | 0% (active) |
| CCn1c(SC)nnc1C1CCCN(C(=O)Cc2cccnc2)C1 (stereo unspecified) | 89% (inactive) |
| Cc1cc(=O)n(Cc2ccccc2)c2c1c(C)nn2-c1ccccc1 | 72% (inactive) |
| COc1cc(-c2noc(CSc3nc(-c4ccccc4)cc(=O)[nH]3)n2)cc(OC)c1OC | 59% (inactive) |
| COc1ccc(-c2nc3c(c(SCC(=O)Nc4ccccc4F)n2)Cc2cc(C)ccc2O3)cc1 | 80% (inactive) |
| CCc1ccc(Cn2c(CNS(=O)(=O)c3ccc(C)c(C)c3)nc3cccnc32)cc1 | 71% (inactive) |
| O=C(Nc1ccc(Cl)cc1)C1CCN(S(=O)(=O)c2ccc(Br)s2)CC1 | 60% (inactive) |
| Cc1ccc(NC(=O)CN2C(=O)C(c3ccc(F)cc3)=NC2(C)C)c(C)c1 | 85% (inactive) |
| O=C(NCc1ccccc1)c1cc2ccc3cccnc3c2[nH]1 | 73% (inactive) |
| Oc1ccccc1-c1nc(-c2cccs2)c(-c2cccs2)[nH]1 | -11% (active) |
| COc1ccc(OC)c(Nc2ncnc3c2cnn3-c2cccc(Cl)c2)c1 | 64% (inactive) |
| CC(Sc1nc(-c2ccccc2)c(C#N)c(=O)[nH]1)C(=O)Nc1ccc(F)cc1 (stereo unspecified) | 91% (inactive) |
| CCc1ccc(CNC(=O)c2cc3c(s2)-c2ccccc2OC3)cc1 | 95% (inactive) |
| COc1ccc(-c2noc(COc3cc(C)ccc3C)n2)cc1OC | 0% (active) |
| O=S(=O)(c1ccc(Cl)cc1)c1nc(-c2ccccc2Br)oc1NCc1ccccc1 | 96% (inactive) |
| COc1ccc(-c2noc(=O)n2Cc2ccccc2)cc1 | 128% (inactive) |
| Nc1ccc2c(c1)ncn2CCO | 115% (inactive) |
| CN(Cc1ccccc1)c1nc(-c2ccc(F)cc2)cc(C(F)(F)F)n1 | 80% (inactive) |
| CCc1cccc(C)c1NC(=O)CN1C(=O)C2(SCC(=O)N2c2cccc(F)c2)c2ccccc21 (stereo unspecified) | 136% (inactive) |
| Cc1cccc(OCc2cc(=O)n3c4c(sc3n2)CCCC4)c1C | 128% (inactive) |
| CCn1cc(S(=O)(=O)c2cccc(Cl)c2)c(=O)c2cc(F)c(N3CCC(C)CC3)cc21 | 57% (inactive) |
| COc1cc(NC(=O)CC2C(=O)N(c3cccc(C)c3)C(=O)N2Cc2cccs2)cc(OC)c1 (stereo unspecified) | 53% (inactive) |

| Compound | survival |
| --- | --- |
| COc1cccc(N2CC(NC(=O)CCCc3ccccc3)CC2=O)c1 (stereo unspecified) | 88% (inactive) |
| Cc1nn2c(C)c(C(=O)NCCc3ccccc3)cnc2c1-c1ccccc1 | 55% (inactive) |
| CC1CC(C)N(C(=O)c2cc(-c3ccccc3)on2)C(C)C1 (stereo unspecified) | 129% (inactive) |
| COC(=O)c1cc2oc(C)cc2n1Cc1ccccc1Cl | -2% (active) |
| Cc1cc2oc(C(=O)Nc3ccc(S(=O)(=O)N4CCCCCC4)cc3)cc(=O)c2cc1C | 80% (inactive) |
| CCc1nc2ccccc2n1CCCCOc1ccc(Cl)cc1 | 2% (active) |
| COc1ccc(N2CCN(CCCNC(=O)Cn3c(-c4cccs4)cc4ccccc43)CC2)cc1 | 86% (inactive) |
| CCC(=O)Nc1nnc(SCCOC)s1 | 120% (inactive) |
| Cc1ccc2oc(=O)n(CCNC(=O)Nc3ccc(Cl)cc3)c2c1 | 79% (inactive) |
| O=C1c2[nH]nc(-c3ccc(Br)cc3)c2C(c2cccc(O)c2)N1c1ccc(Cl)cc1 (stereo unspecified) | 1% (active) |
| CSc1cccc(Nc2cc(C(=O)NCCCN(Cc3ccccc3)C(C)C)c3ccccc3n2)c1 | 75% (inactive) |
| CCc1ccccc1NC(c1nnc(-c2cccc(F)c2)o1)c1ccc(F)cc1Cl (stereo unspecified) | 86% (inactive) |
| CCOc1ccc(Cn2c(=O)sc3ccccc32)cc1 | 72% (inactive) |
| Cc1cccc(OCC(=O)N(Cc2cccs2)c2ccc(Cl)cc2)c1C | 79% (inactive) |
| O=C(C1CCN(c2ncnc3c2nc2n3CCCCC2)CC1)N1CCN(c2ccc(F)cc2)CC1 | -3% (active) |
| COc1cccc(Cn2c(=O)n(Cc3ccccc3)c(=O)c3c2c2cc(OC)ccc2n3C)c1 | 57% (inactive) |
| Cc1nc2nc(NCc3ccc(Br)cc3)[nH]n2c(=O)c1Cc1ccccc1 | 63% (inactive) |
| CCCN(C(=O)c1nn(-c2ccc(OC)c(Cl)c2)c(=O)c2c1c1ccccc1n2C)c1ccccc1F | 74% (inactive) |
| Cc1nnc(NC(=O)CCCN2C(=O)/C(=C/c3cccs3)SC2=S)s1 | 107% (inactive) |
| CCC(C)NC(=O)Cn1c(=O)n(-c2ccc(OC)c(OC)c2)c(=O)c2ccccc21 (stereo unspecified) | 87% (inactive) |
| CCCCNC(=O)CN1CCN(c2ccc(NC(=O)c3ccc(OC)cc3)cc2C(=O)O)CC1 | 80% (inactive) |
| O=C(CN1C(=O)C2(SCC(=O)N2c2cccc(F)c2)c2ccccc21)NCc1ccccc1Cl (stereo unspecified) | 80% (inactive) |
| Cc1ccc(C)c(NC(=O)Cn2cnc3nc4c(cc3c2=O)CCCC4)c1 | 72% (inactive) |

| Compound | survival |
| --- | --- |
| CCOC(=O)CSc1ncnc2c1c(-c1ccccc1)cn2-c1ccc(OC)cc1 | 75% (inactive) |
| COc1ccc(-c2[nH]c(-c3ccc(O)cc3)nc2-c2ccccc2)cc1 | 0% (active) |
| O=C(CSc1nnc(NC(=O)C2CC2)s1)Nc1ccccc1F | 108% (inactive) |
| Cc1cc(C)c(NC(=O)Cn2c(=O)n(CCCCC(=O)NCc3ccccc3Cl)c(=O)c3ccccc32)c(C)c1 | 106% (inactive) |
| O=C(NCCc1ccccc1)c1cc(-c2cccc(Cl)c2)on1 | 87% (inactive) |
| O=C(NC1CCCCC1)c1cc(Nc2cccc(C(F)(F)F)c2)nc2ccccc12 | 72% (inactive) |
| COc1cc(NC(=O)CC(C)S(=O)(=O)c2ccc3c(c2)CCN3C(C)=O)cc(OC)c1OC (stereo unspecified) | 76% (inactive) |
| Fc1ccc(N2CCN(c3ncnc4c3nc3n4CCCCC3)CC2)cc1 | 55% (inactive) |
| CCc1ccc(S(=O)(=O)NCc2cccn2Cc2cccc(C)c2)cc1 | 71% (inactive) |
| CCOC(=O)C1NC(=O)CC1c1ccccc1 (stereo unspecified) | 99% (inactive) |
| O=C1CC(c2ccc3c(c2)OCO3)CC2=C1C(c1ccncc1)Nc1ccccc1N2 (stereo unspecified) | 81% (inactive) |
| O=C(CSc1nc2ccsc2c(=O)n1Cc1ccc(F)cc1)NCc1ccc(Cl)cc1 | 81% (inactive) |
| COc1ccc(OC)c(C2N=C(N)Nc3nc4ccccc4n32)c1 (stereo unspecified) | 72% (inactive) |
| CC(=O)Nc1ccc(C2Nc3c(C)cc(C)cc3-c3cc(C)nn32)cc1 (stereo unspecified) | 141% (inactive) |
| Cc1cccc(-c2nc(CSCC(=O)NCCc3ccc(Cl)cc3)c(C)o2)c1 | -3% (active) |
| CCN(CC)c1cc(NC2CCCCC2)c2c3c(onc13)-c1ccccc1C2=O | 5% (active) |
| COc1cccc(CC(=O)Nc2ccc(-c3nc4ccccc4s3)cc2)c1 | -3% (active) |
| Cc1cccc(-c2nnc(SCC(=O)N3CCCc4ccccc43)o2)c1 | 5% (active) |
| CCN(CC)C(=O)N1c2ccccc2Sc2ccccc21 | 108% (inactive) |
| c1ccc2c(c1)ncn2CCn1cnc2ccccc21 | 104% (inactive) |
| O=C(CSc1n[nH]c(-c2ccccc2Cl)n1)N1CCN(c2ccccc2F)CC1 | 123% (inactive) |
| CC1(C)Cc2nc3sc4c(N5CCOCC5)ncnc4c3cc2CO1 | 97% (inactive) |
